Tgondii IFNg: T. gondii growth inhibition with IFN-gamma, primary screen, cell-based. Toxoplasma gondii growth in IFN-gamma-treated host cells; stronger effect = lower value. activity change, negative = inhibition, % (test concentration not listed). hit rate 3.8% among 69,000; in the data active = activity change below about -70%, passing the limit was not always enough;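 also: host cells are HeLa cells infected with Toxoplasma gondii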
Numbers without * were called inactive; i = inactive; ! = a repeat was not active. Many of the other results were omitted from the sample, so hits are more common in it than they were.

SMILES	Tgondii IFNg
Cc1cc(C2CCCN2C(=O)c2cc(C(F)(F)F)nn2C)on1 (stereo not given)	1
CCN1C(=O)CCc2cc(NC(=O)C3CCCC3)ccc21	-8
Cc1c(C(=O)N2CCCn3nc(C(=O)NC4CC4)cc3C2)cnc2ccnn12	-4
CCCCc1nc2cc(/C=C/C(=O)NO)ccc2n1CCN(CC)CC	-82*
O=C(NCc1cccc(Br)c1)c1c(O)c2cccnc2[nH]c1=O	7
CCOC(=O)[C@]12CCCN(S(=O)(=O)CC)C[C@@H]1CN(CCN(C)C)C2	-3
Cc1ccc(CNC2CC3(CCN(CCO)CC3)c3ccccc32)s1 (stereo not given)	-21
COc1cccc(CNC(=O)c2nc(Nc3ccccc3)c3ccccc3n2)c1	-54
CC(C)Oc1ccc(C(=O)N[C@H](CNC(=O)CN(C)C)Cc2ccc(-c3cn4cccc([C@H](C)O)c4n3)cc2)cc1Cl	-80*
COc1ccccc1OCc1cc(C(=O)N2CCC2c2ccccc2)n[nH]1 (stereo not given)	-12
CCOc1ccccc1-c1nc(Cn2c(=O)c3cccnc3n(-c3ccccc3)c2=O)c(C)o1	-14
Cc1noc(C)c1NC(=O)Nc1ccc2c(c1)C(=O)N([C@@H](C)CO)C[C@@H](C)[C@@H](CN(C)S(=O)(=O)c1cccs1)OCCCC[C@H](C)O2	i
Cc1cccc(CN2CCC3(CCN(CC4CCOCC4)C3)C2=O)c1 (stereo not given)	-9
CN(CCc1ccccc1)C1CCCN(C(=O)c2ncccc2O)C1 (stereo not given)	10
Cc1cc(C(=O)Nc2ccc3c(c2)C(=O)N(C)[C@@H]2CC[C@H](CC(=O)NCc4ccc(-c5ccccc5)cc4)O[C@@H]2CO3)no1	-87*
Cc1nc(-c2ccc(F)cc2)sc1CCNC(=O)C(=O)Nc1ccc2c(c1)OCCO2	-40
CSc1cccc(NC(=O)CN2C(=O)CCc3cc(S(=O)(=O)N4CCCCC4C)ccc32)c1 (stereo not given)	-86*
O=C1CN(CC2(O)CCCN(CCc3ccccc3)C2=O)CCCN1 (stereo not given)	4
Cc1ccccc1S(=O)(=O)NCC1CCN(Cc2cnn(C)c2)C1 (stereo not given)	3
CCN(C)Cc1ccc(-c2nc(-c3ccncc3)cc(=O)[nH]2)cc1	0
CCc1cc(-n2cnc3c(C)ncnc32)ccc1NC(C)=O	0
CC(=O)N1CC(=O)N(c2ccccc2)CC12CCN(C(=O)C1CCOCC1)C2 (stereo not given)	3
CC1=C(C(=O)NCCCN2CCCC2)C2(CCN(S(=O)(=O)c3cccs3)CC2)OC1=O	6
COc1ccc(S(=O)(=O)N(C)C[C@@H]2OCCCC[C@H](C)Oc3ccc(NC(=O)Cc4ccccc4)cc3C(=O)N([C@@H](C)CO)C[C@H]2C)cc1	-125*
Cc1cc2cc(NC(=O)CN3C(=O)NC(C)(c4ccccc4)C3=O)cc(Cl)c2o1 (stereo not given)	-77*
SMILES	Tgondii IFNg
COCCN1C(=O)CCc2cc(NC(C)=O)ccc21	-28
COc1ccc(-c2nc(Cn3ccn4nc(-c5ccccc5)cc4c3=O)c(C)o2)cc1	-29
Cc1ccc(NC(=O)c2ccc(CN3CCN(C)CC3)cc2)cc1Nc1nccc(-c2cccnc2)n1	-38
COc1cc2c(cc1OC)C(Nc1ccc(Br)cc1)=NC1(CCCC1)C2	-85*
CC(C)C(=O)N1CCCC(c2nc(CCNC(=O)C3CCC3)cs2)C1 (stereo not given)	57
CCCCc1cn(CC2CCN(C(=O)c3cncc(C)c3)CC2)nn1	4
COC(=O)Cn1cc(CN2CCCC2c2cc(C(C)C)no2)c2cc(OC)ccc21 (stereo not given)	1
C=CC(=O)Nc1cc(Nc2nccc(-c3cn(C)c4ccccc34)n2)c(OC)cc1N(C)CCN(C)C	-74*
CCOc1ccc(C2c3[nH]c4ccccc4c3CCN2C(=O)c2cccc(F)c2)cc1 (stereo not given)	-113*
CC(C)C1CN(C(=O)CCn2cnnc2)CCC(=O)N1CC1CC1 (stereo not given)	10
COc1ccc2c3c([nH]c2c1)C1(NCC3)C(=O)Nc2ccccc21 (stereo not given)	38
CC(C)NC(=O)N1CCN(CC2CC2)CC2(CNC(=O)C2)C1 (stereo not given)	-30
Cc1cc(NC(=O)CSc2nnc3n(Cc4ccccc4)c4ccccc4n23)no1	-2
CO[C@@H]1CN(C)C(=O)c2cc(NC(=O)c3nc4ccccc4s3)ccc2OC[C@@H](C)NC[C@@H]1C	-32
CCOC(=O)CN1Cc2ccccc2C2(CCN(S(=O)(=O)N(C)C)CC2)C1	-2
Cc1nc(-c2ccc(F)cc2)sc1-c1ccc(SCc2ccc(Cl)c(Cl)c2)nn1	0
O=C(NCCc1csc(-c2ccc(F)cc2)n1)c1cccc(C(F)(F)F)c1	-34
CS(=O)(=O)N1C[C@@H]2[C@H](C1)OC[C@@H]2C(=O)Nc1cccnc1	4
Cc1cccc(S(=O)(=O)N2CCc3c(CNc4ncccn4)nn(C)c3C2)c1	2
Cc1cccc(CC(=O)NCCc2sc(-c3ccc(F)cc3)nc2C)c1	-15
O=C(NCCn1ccnc1)c1cn(CC2CCCNC2)nn1 (stereo not given)	-10
COC(=O)c1cc2c(cc1NC(=O)c1nc(-c3ccc(C)cc3)n3c1CCCCC3)OCO2	284
O=C(O)CC1C(=O)NC(=S)N1c1ccccc1 (stereo not given)	9
COc1ccccc1-c1nc(Cn2nnc(C(=O)Nc3ccc(Br)c(C)c3)c2C)c(C)o1	287
Cc1ccc(-c2ccc(=O)[nH]n2)cc1-n1cnnc1	8
SMILES	Tgondii IFNg
COc1cc2c(cc1OC)C(C)=NC1(CCCCC1)C2	24
O=C(NCc1ccc(-c2ccc(F)cc2F)o1)Nc1ccc(Cl)cc1	-69
C(=N\NC1=NCCN1)/c1c2ccccc2c(/C=N/NC2=NCCN2)c2ccccc12	-75*
CCN1CCC2(CN(S(C)(=O)=O)CC23CCN(CC2CC2)CC3)C1=O (stereo not given)	-62
O=C(c1csc2c1CCCC2)N1CCOc2ccc(CN3CCN(c4ccccn4)CC3)cc2C1	4
Cc1cc(C)n(-c2ccc(C(=O)Nc3cccc(-n4cccn4)c3)cc2)n1	-13
Cc1nn(CC(=O)NC2CCCCCC2)c(=O)c2nc(-c3ccccc3)sc12	23
Cc1c(C(=O)O)sc2ncnc(N3CCC(N4CCOCC4)C3)c12 (stereo not given)	-39
O=C(Nc1ccc2c(c1)CS(=O)(=O)C2)c1cccs1	48
O=c1cc(O)c2c(=O)n3c4c(cccc4c2o1)CCC3	-15
CCC/C=C/c1cccc(-n2cnnc2)c1	-32
CCN(CC)c1ncnc2c1cnn2CC(=O)Nc1cccc(F)c1	-75*
O=C(OCc1ccccc1)c1ccccc1	5
CC1CCCC(C)N1C(=S)NCCCN1CCOCC1 (stereo not given)	-80*
COC(=O)Nc1nc2ccc(SC(C)C)cc2[nH]1	-66
Cc1c(Cl)cccc1S(=O)(=O)N1CCc2nc(-c3ccccc3)sc2C1	-83*
O=C(NCCc1csc(-c2ccc(Cl)cc2)n1)C(=O)Nc1ccccc1F	-52
CCc1nccc(-c2c(-c3ccccc3)ncn2CC2(CO)CCOCC2)n1	-83*
O=S(=O)(Nc1cc(Sc2ncn[nH]2)c(O)c2ccccc12)c1cccs1	-98*
Cc1cc(C)cc(NC(=O)c2nnn(Cc3nc(-c4ccc(Cl)cc4)oc3C)c2C)c1	-9
CC(NCCC(c1ccccc1)c1ccccc1)c1ccccc1 (stereo not given)	-82*!
COC(=O)c1c(NC(C)c2ccccc2)c2cccc(Cl)c2[nH]c1=O (stereo not given)	-19
O=C(c1cc2cccnc2n(Cc2ccc(F)cc2)c1=O)N1CCN(c2ccc(F)cc2)CC1	-95*
Cc1cc(NC(=O)Cn2cc(C(=O)NCCc3ccccc3C)ccc2=O)no1	34
OCC1(CC2CCCCO2)CCN(c2cnc3ccccc3n2)CC1 (stereo not given)	48
